Results as given in PubChem BioAssay.
For some assays here: Results with a measured potency or affinity are listed apart. The source made the active and inactive calls. Unless noted, how the calls were made is not given here.

Experiments:
[1] = antimalarial activity against Dd2 strain (AID 2302;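 active means growth inhibition above 50% at the single 2 µM test dose, taken to imply half-maximal potency below 2 µM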;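 further: 0% = DMSO untreated growth and 100% = chloroquine plus artemisinin killed control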); details: P. falciparum Dd2 in RBCs, LDH growth readout, 72 h; at 2 µM; stronger effect = higher value
[2] = human hepatoma cell viability loss – ATP luminescence, cytotoxicity control for P. falciparum antimalarial project, primary screen (AID 2303;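 active means inhibition above 50%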;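 further: 0% = DMSO wells and 100% = digitonin-killed cells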); details: HepG2 viability, 24-48 h, at 10 µM, stronger effect = higher value
[3] = biological target: L-lactate dehydrogenase (Plasmodium falciparum (isolate CDC / Honduras)) (UniProt Q27743); assay: PfLDH activity inhibition – cell lysate, 3D7 strain, counter-screen for P. falciparum growth inhibition project (AID 2304);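 further: 0% = vehicle and 100% = reference inhibitor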; details: P. falciparum 3D7 crude extract, LDH APAD/NBT absorbance; at 2 µM; stronger effect = higher value
L-lactate dehydrogenase (Plasmodium falciparum (isolate CDC / Honduras)), sequence (Q27743 whole entry, looked up): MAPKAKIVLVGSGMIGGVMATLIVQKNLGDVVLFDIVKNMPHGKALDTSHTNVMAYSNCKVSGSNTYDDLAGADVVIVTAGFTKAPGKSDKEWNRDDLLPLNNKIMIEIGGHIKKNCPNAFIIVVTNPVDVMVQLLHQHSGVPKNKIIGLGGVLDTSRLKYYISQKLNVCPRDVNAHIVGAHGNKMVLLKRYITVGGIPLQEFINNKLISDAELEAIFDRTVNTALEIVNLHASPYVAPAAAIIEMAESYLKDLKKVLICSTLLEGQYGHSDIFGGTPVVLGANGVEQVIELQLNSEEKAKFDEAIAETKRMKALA

[4] = inhibition of 3D7 malaria parasite growth – strain 3D7 (AID 2306);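 further: 0% = DMSO wells and 100% = chloroquine plus artemisinin control wells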; details: P. falciparum 3D7 erythrocytic growth, LDH absorbance, 72 h; at 2 µM; stronger effect = higher value
[5] = biological target: Calcium-dependent protein kinase 1 (Plasmodium falciparum (isolate 3D7)) (UniProt P62344); assay: PfCDPK1 kinase inhibitors, biochemical, TCAMS library (AID 1159585; cut-off not given, nearly all actives have IC50 up to about 0.98 µM;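 further: inhibitors leave more ATP so luminescence rises with inhibition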); details: recombinant PfCDPK1, Kinase-Glo ATP depletion luminescence
Calcium-dependent protein kinase 1 (Plasmodium falciparum (isolate 3D7)), sequence (P62344 whole entry, looked up): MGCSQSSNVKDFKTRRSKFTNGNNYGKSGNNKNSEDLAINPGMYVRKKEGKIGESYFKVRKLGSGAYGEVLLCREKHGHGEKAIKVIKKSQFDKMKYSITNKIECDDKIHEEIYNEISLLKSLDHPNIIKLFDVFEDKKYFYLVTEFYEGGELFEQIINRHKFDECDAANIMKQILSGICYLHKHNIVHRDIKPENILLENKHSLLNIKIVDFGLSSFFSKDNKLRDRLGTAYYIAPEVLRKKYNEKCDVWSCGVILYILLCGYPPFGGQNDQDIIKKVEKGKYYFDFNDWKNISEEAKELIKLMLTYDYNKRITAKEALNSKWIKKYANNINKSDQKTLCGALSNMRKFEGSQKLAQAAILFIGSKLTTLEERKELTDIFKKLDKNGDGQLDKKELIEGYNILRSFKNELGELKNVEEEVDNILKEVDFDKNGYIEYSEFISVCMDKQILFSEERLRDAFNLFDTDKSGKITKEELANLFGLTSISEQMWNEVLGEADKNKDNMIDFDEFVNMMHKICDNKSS

[6] = biological target: Plasmodium falciparum protein kinase 6 (PK6, PF3D7_1337100) (UniProt Q8IDW1); assay: PfPK6 kinase inhibitors, biochemical, TCAMS library (AID 1159586); details: recombinant PfPK6, Kinase-Glo ATP depletion luminescence
Plasmodium falciparum protein kinase 6 (PK6, PF3D7_1337100), sequence (Q8IDW1 1-305): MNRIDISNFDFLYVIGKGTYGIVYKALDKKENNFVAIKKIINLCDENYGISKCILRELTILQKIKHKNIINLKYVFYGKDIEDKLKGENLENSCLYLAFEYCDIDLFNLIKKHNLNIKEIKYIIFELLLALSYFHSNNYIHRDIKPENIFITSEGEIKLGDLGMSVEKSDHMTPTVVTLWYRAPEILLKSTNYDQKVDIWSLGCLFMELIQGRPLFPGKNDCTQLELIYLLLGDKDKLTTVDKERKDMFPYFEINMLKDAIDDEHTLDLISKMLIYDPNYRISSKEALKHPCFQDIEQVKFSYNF

[7] = biological target: Protein kinase 7 (PK7), Plasmodium falciparum 3D7 (PF3D7_0213400) (UniProt Q7YTF7); assay: inhibition of Plasmodium PK7 catalytic activity – biochemical, TCAMS antimalarial set, Kinase-Glo luminescence (AID 1159587); details: recombinant PfPK7, Kinase-Glo ATP depletion luminescence
Protein kinase 7 (PK7), Plasmodium falciparum 3D7 (PF3D7_0213400), sequence (Q7YTF7 1-343): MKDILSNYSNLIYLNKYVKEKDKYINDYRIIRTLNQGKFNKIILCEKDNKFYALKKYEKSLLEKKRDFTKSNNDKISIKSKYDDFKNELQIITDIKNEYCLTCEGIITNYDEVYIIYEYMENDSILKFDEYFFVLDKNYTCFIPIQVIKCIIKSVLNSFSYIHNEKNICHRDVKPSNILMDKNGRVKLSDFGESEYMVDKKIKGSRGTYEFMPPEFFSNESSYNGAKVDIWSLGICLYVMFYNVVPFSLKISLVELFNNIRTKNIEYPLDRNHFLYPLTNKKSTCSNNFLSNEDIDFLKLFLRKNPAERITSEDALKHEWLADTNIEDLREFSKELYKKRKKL

[8] = biological target: Calcium-dependent protein kinase 4 (Plasmodium falciparum (isolate 3D7)) (UniProt Q8IBS5); assay: PfCDPK4 kinase inhibitors, biochemical, TCAMS library (AID 1159588; cut-off not given, nearly all actives have IC50 up to about 0.91 µM); details: recombinant PfCDPK4, Kinase-Glo ATP depletion luminescence
Calcium-dependent protein kinase 4 (Plasmodium falciparum (isolate 3D7)), sequence (Q8IBS5 whole entry, looked up): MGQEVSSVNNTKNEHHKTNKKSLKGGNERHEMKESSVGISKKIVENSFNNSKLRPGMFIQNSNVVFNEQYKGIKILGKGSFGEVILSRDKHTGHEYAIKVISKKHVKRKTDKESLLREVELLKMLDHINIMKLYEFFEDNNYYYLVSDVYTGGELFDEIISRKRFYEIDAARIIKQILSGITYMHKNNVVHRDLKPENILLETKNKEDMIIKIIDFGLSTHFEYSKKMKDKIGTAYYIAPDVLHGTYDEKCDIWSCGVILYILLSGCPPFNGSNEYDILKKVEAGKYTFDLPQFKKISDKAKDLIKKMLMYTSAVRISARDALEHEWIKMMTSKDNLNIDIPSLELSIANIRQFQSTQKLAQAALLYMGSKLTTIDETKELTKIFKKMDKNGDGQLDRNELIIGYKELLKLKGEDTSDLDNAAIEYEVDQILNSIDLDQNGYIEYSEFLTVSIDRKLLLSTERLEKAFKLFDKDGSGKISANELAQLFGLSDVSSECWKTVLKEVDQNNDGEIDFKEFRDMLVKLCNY

Row | Compound | growth inhibition [1] | inhibition [2] | inhibition [3] | growth inhibition [4] | outcome [5] | outcome [6] | outcome [7] | outcome [8]
1 | CCCN(CCC)C(=O)c1cc(C(=O)N[C@@H](Cc2ccccc2)[C@H](O)CNCc2cccc(OC)c2)cc(N2CCCCS2(=O)=O)c1 | 99% (active) | -1% (inactive) | 4% (inactive) | 97% (active) | inactive | inactive | inactive | inactive
2 | COC(=O)c1cccc(NC(=O)NC2CCN(c3ccnc(Nc4ccc(F)cc4)n3)C2)c1 (stereo not given) | 83% (active) | 5% (inactive) | 3% (inactive) | 100% (active) | inactive | inactive | inactive | inactive
3 | CCCN1CCC=C(c2cccc(Nc3nccc(Nc4cc(OC)ccc4C)n3)c2)C1 | 35% (inactive) | 15% (inactive) | -1% (inactive) | 88% (active) | inactive | inactive | inactive | inactive
4 | CC[C@H](C)CNCc1ccc(OCc2cccc(COc3ccc(CNC[C@@H](C)CC)cc3I)c2)c(I)c1 | 60% (active) | 99% (active) | 7% (inactive) | 99% (active) | inactive | inactive | inactive | inactive
5 | Cc1n[nH]c(C)c1C1CCN(CC2CCC(NC(=O)/C=C/c3ccc(Cl)c(Cl)c3)CC2)CC1 (stereo not given) | 53% (active) | 15% (inactive) | 3% (inactive) | 101% (active) | inactive | inactive | inactive | inactive
6 | CCC(C)NC(=O)CN1CN(c2ccccc2)C2(CCN(C(=O)c3ccc(C(C)(C)C)cc3)CC2)C1=O (stereo not given) | 100% (active) | -6% (inactive) | -4% (inactive) | 101% (active) | inactive | inactive | inactive | inactive
7 | COc1ccc(-c2cccc(NC(=O)c3cccc(Cl)c3)c2)cc1CN1CCCN(C)CC1 | 99% (active) | 20% (inactive) | 6% (inactive) | 101% (active) | inactive | inactive | inactive | inactive
8 | CCOc1cc(C(=O)N[C@@H](Cc2ccccc2)[C@H](O)CNCc2cc(OC)cc(OC)c2)cc(N2CCCC2=O)c1 | 63% (active) | 0% (inactive) | 4% (inactive) | 94% (active) | inactive | inactive | inactive | inactive
9 | CCOc1c(OC)ccc2c1CCN(CCN1CCC(CNC(=O)c3ccc(-c4ccc(C(F)(F)F)cc4)cc3)CC1)C2 | 21% (inactive) | 54% (active) | 2% (inactive) | 102% (active) | inactive | inactive | inactive | inactive
10 | N#CCCN1CCN(Cc2ccc(-c3ccc(-c4nc5ccc(F)cc5[nH]4)s3)cc2)CC1 | 38% (inactive) | 58% (active) | 6% (inactive) | 99% (active) | inactive | inactive | inactive | inactive
11 | COc1ccc(-c2cc3ncn(CC(=O)N4CCN(c5cccc(OC)c5)CC4)c(=O)c3s2)cc1 | 26% (inactive) | 49% (inactive) | -7% (inactive) | 84% (active) | inactive | inactive | inactive | inactive
12 | Cc1ccccc1C1CCN(C2CCC(NC(=O)c3ccc(-c4ccccc4F)o3)CC2)CC1 (stereo not given) | 66% (active) | 42% (inactive) | 1% (inactive) | 99% (active) | inactive | inactive | inactive | inactive
13 | Fc1cccc(COc2ccc(Nc3ncnc4sc(C#C[C@H]5CC[C@H](CNCC(F)(F)F)N5)cc34)cc2Cl)c1 | 51% (active) | 10% (inactive) | -4% (inactive) | 100% (active) | inactive | inactive | inactive | inactive
14 | CN(c1ccc(NC(=O)c2cccc(F)c2)cc1)C1CCCN(Cc2cccc(O)c2)C1 (stereo not given) | 2% (inactive) | 13% (inactive) | -3% (inactive) | 85% (active) | inactive | inactive | inactive | inactive
15 | Oc1ccc(CCNc2nc(N/N=C/c3ccc(Cl)cc3)nc(N3CCNCC3)n2)cc1 | 68% (active) | 14% (inactive) | 5% (inactive) | 100% (active) | inactive | inactive | inactive | inactive
16 | CCN(CCCN1CCCCC1)c1cc(C)nc(Nc2ccc(OC)cc2)n1 | 24% (inactive) | 23% (inactive) | -6% (inactive) | 100% (active) | inactive | inactive | inactive | inactive
17 | Cc1nc(Nc2ccncc2)cc(-c2ccncc2)n1 | 3% (inactive) | 6% (inactive) | -2% (inactive) | 100% (active) | inactive | inactive | inactive | inactive
18 | COc1cc2nc(NC3CCN(Cc4ccccc4)CC3)nc(N)c2cc1OC | 30% (inactive) | 27% (inactive) | -2% (inactive) | 101% (active) | inactive | inactive | inactive | inactive
19 | Cc1cccc2c(/C=C/C(=O)NC3CCC(CCN4CCc5ccc(C#N)cc5CC4)CC3)c[nH]c12 (stereo not given) | 49% (inactive) | 18% (inactive) | -1% (inactive) | 91% (active) | inactive | inactive | inactive | inactive
20 | CN(C)CCN(C)Cc1ccc(-c2ccc(NS(=O)(=O)c3cccc4cccnc34)cc2)cc1 | 16% (inactive) | 23% (inactive) | -1% (inactive) | 93% (active) | inactive | inactive | inactive | inactive

Row | Compound | growth inhibition [1] | inhibition [2] | inhibition [3] | growth inhibition [4] | outcome [5] | outcome [6] | outcome [7] | outcome [8]
21 | Fc1ccc(-c2nc(NCc3cccc(C(F)(F)F)c3)nn2-c2cccc(C(F)(F)F)c2)cc1C(F)(F)F | 58% (active) | 2% (inactive) | -5% (inactive) | 90% (active) | inactive | inactive | inactive | inactive
22 | OC(CNC1CCCCC1)Cn1c2ccc(I)cc2c2cc(I)ccc21 (stereo not given) | 93% (active) | 10% (inactive) | 2% (inactive) | 100% (active) | inactive | inactive | inactive | inactive
23 | CCCCCCn1c(Sc2ccc(C#N)c([N+](=O)[O-])c2)nnc1-c1cc(OC)cc(OC)c1 | 41% (inactive) | 35% (inactive) | -5% (inactive) | 95% (active) | inactive | inactive | inactive | inactive
24 | O=[N+]([O-])c1cccc(CNC2CCN(Cc3ccc4ccccc4c3)CC2)c1 | 22% (inactive) | 12% (inactive) | -3% (inactive) | 100% (active) | inactive | inactive | inactive | inactive
25 | CCCCCCNC(=O)C1Cc2c([nH]c3ccc(Br)cc23)C2(CCN(CCc3ccccc3)CC2)N1 (stereo not given) | 94% (active) | 36% (inactive) | 0% (inactive) | 100% (active) | inactive | inactive | inactive | inactive
26 | CN(C)CCN(C)Cc1cccc(-c2cccc(NC(=O)c3cccc(C#N)c3)c2)c1 | 10% (inactive) | -4% (inactive) | -1% (inactive) | 92% (active) | inactive | inactive | inactive | inactive
27 | O=C(Cn1c(CCc2cccc(F)c2F)cc(=O)c2ccccc21)N(CCN1CCCC1)Cc1ccc(-c2ccc(C(F)(F)F)cc2)cc1 | 57% (active) | 89% (active) | -2% (inactive) | 99% (active) | inactive | inactive | inactive | inactive
28 | CCN(CCO)CCc1cccc(Nc2nccc(-c3c(-c4ccc(NC(=O)N(CC)CC)cc4)nn4ccccc34)n2)c1 | 95% (active) | 46% (inactive) | 2% (inactive) | 101% (active) | inactive | inactive | inactive | inactive
29 | CC(C)(C)c1ccc(CN2CCCCC(NC(=O)c3cc(-c4cccc(Cl)c4)cs3)C2)cc1 (stereo not given) | 60% (active) | 11% (inactive) | 1% (inactive) | 96% (active) | inactive | inactive | inactive | inactive
30 | CN1CCC(OC(=O)c2cc3cc(-c4ccccc4)ccc3n2S(=O)(=O)c2ccccc2)CC1 | 10% (inactive) | 31% (inactive) | -5% (inactive) | 88% (active) | inactive | inactive | inactive | inactive
31 | COc1cc(Br)c(S(=O)(=O)n2cc(CN3CCC(N)CC3)c3cc(Cl)ccc32)cc1OC | 32% (inactive) | 27% (inactive) | -4% (inactive) | 99% (active) | inactive | inactive | inactive | inactive
32 | COc1cc(CCNc2nc(NCc3ccccc3-c3ccccc3)nc(N3CCC(N)CC3)n2)ccc1O | 70% (active) | 25% (inactive) | -4% (inactive) | 100% (active) | inactive | inactive | inactive | inactive
33 | c1ccc(-c2ccc(-c3csc(Nc4ccncc4)n3)cc2)cc1 | 97% (active) | 30% (inactive) | 3% (inactive) | 101% (active) | inactive | inactive | inactive | inactive
34 | COc1ccc(S(=O)(=O)N2CCC(NS(=O)(=O)c3ccc(F)cc3)CC2)cc1 | -3% (inactive) | 3% (inactive) | 0% (inactive) | 80% (active) | inactive | inactive | inactive | inactive
35 | Cc1cc(NC(=O)CCN2CCN(c3cccc(Cl)c3Cl)CC2)ccc1N1CCN(C(C)C)CC1 | 8% (inactive) | 82% (active) | 7% (inactive) | 99% (active) | inactive | inactive | inactive | inactive
36 | CCCCN1CCN(CCCCNc2c3ccccc3nc3ccccc23)CC1 | 5% (inactive) | 27% (inactive) | 4% (inactive) | 100% (active) | inactive | inactive | inactive | inactive
37 | N=C(N)c1ccc(-c2cc3ccc(C(=N)N)cc3[nH]2)cc1 | 99% (active) | 18% (inactive) | -2% (inactive) | 99% (active) | inactive | inactive | inactive | inactive
38 | O=C(NCCN1CCCCC1)c1ccc(CNC(=O)c2ccc(O)c(-c3cccc(C(F)(F)F)c3)c2)cc1 | 47% (inactive) | 3% (inactive) | 1% (inactive) | 94% (active) | inactive | inactive | inactive | inactive
39 | CN1CCN(c2ccc(Nc3c(C(N)=O)cnc4cc(-c5ccoc5)ccc34)cc2C(F)(F)F)CC1 | 97% (active) | 13% (inactive) | -9% (inactive) | 100% (active) | inactive | inactive | inactive | inactive
40 | c1ccc(C(c2ccccc2)N2CCC(NCc3ccc(OCCCN4CCCCC4)cc3)CC2)cc1 | 101% (active) | 74% (active) | 4% (inactive) | 100% (active) | inactive | inactive | inactive | inactive
